“And” between values parts separate entries of the source, which are not always exact repeats. Equal entries are not always repeated. Compounds without any hit were thinned out: in the full panel of roughly 79,000, 15% have a hit. Unmarked numbers belong to inactive results. The source made the active and inactive calls. Cut-off read from the data, not from the text of the source: active = growth inhibition above about 70%; inactive = the rest.
How the values were obtained:
[1] = NCI Yeast Anticancer Drug Screen. Data for the rad50 strain (AID 155);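 note: 0% = growth of vehicle-only cultures of the same strain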; details: S. cerevisiae rad50 strain growth inhibition; at 50.0 µM; hits give high values
In short: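 Cells are treated with compound, grown, and their growth is then scored against vehicle-only cultures of the same repair-deficient yeast strain.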

[2] = NCI Yeast Anticancer Drug Screen. Data for the mec2-1 strain (AID 157); details: S. cerevisiae mec2-1 strain, at 50.0 µM, hits give high values
In short: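 Cells of the genetically defined mec2-1 yeast strain are incubated with test compound. Inhibition of growth is calculated against vehicle-treated controls.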

[3] = NCI Yeast Anticancer Drug Screen. Data for the sgs1 mgt1 strain (AID 161);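 note: 0% = growth of cultures given vehicle only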; details: S. cerevisiae sgs1 mgt1 strain, at 50.0 µM, hits give high values
In short: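 Inhibition of yeast growth, normalised to vehicle-treated controls, is reported for a strain bearing genetic alterations in DNA damage repair.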

[4] = NCI Yeast Anticancer Drug Screen. Data for the cln2 rad14 strain (AID 165);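 note: 0% = growth equal to vehicle treated cultures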; details: S. cerevisiae cln2 rad14 strain, at 50.0 µM, hits give high values
In short: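 The screen exposed genetically defined yeast (cln2 rad14) to test compounds and scored growth inhibition relative to vehicle-treated controls.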

[5] = NCI Yeast Anticancer Drug Screen. Data for the bub3 strain (AID 167); details: S. cerevisiae bub3 mutant strain, at 50.0 µM, hits give high values
In short: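 Part of a panel of yeast mutants defective in DNA damage repair or cell cycle regulation. Each strain is grown with compound, and inhibition is calculated relative to solvent-treated cultures.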

[6] = NCI Yeast Anticancer Drug Screen. Data for the mlh1 rad18 strain (AID 175); details: S. cerevisiae mlh1 rad18 strain growth inhibition; at 50.0 µM; hits give high values
In short: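 Compound-treated yeast growth, normalised to vehicle controls. Strain bears defined DNA repair mutations.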

Compound | growth inhibition [1] | growth inhibition [2] | growth inhibition [3] | growth inhibition [4] | growth inhibition [5] | growth inhibition [6]
OCC(S)CS.[Sb] (stereo unspecified) | 21.1% | 19.1% | 29.8% | 41% | 44% | 42%
Cc1cc(N(CCCl)CCCl)ccc1C=Nc1ccc(F)cc1[N+](=O)[O-] | 4.3% | 3.1% | 2.65% | 1.65% | -8.45% | 18.7%
C[CH2][Sn](/[CH]=C/C=C/OC)([CH2]C)[CH2]C | 36.5% | 47% | 66.2% | 16.8% | 83.4% (active) | 89.7% (active)
CN(N=O)C(=O)NC1CCCCC1 | -18.6% | -0.25% | -1.25% | -4.45% | -1.95% | 13.8%
CC(=O)N[C@@H](C[S-])C(=O)O.O=[N+]([O-])O.[Ag+] | -1.95% | 0.95% | 53.8% | 25.1% | 19.9% | 21.1%
CC1CN1c1nc(N2CC2C)nc(N2CC2C)n1 (stereo unspecified) | -6.8% | 13.6% | -2.65% | -1.85% | -19.2% | -11.1%
C[N+]1([O-])[C@H]2CC(OC(=O)[C@H](CO)c3ccccc3)C[C@H]1[C@H]1O[C@H]12 (stereo partly specified) | -9.75% | -3.35% | -14.9% | -26.5% | -34.2% | -10.1%
COc1cc2c(cc1O)CC1CC(=O)CCN1C2 (stereo unspecified) | -3.4% | 4.5% | -12.1% | -6.85% | -10.8% | -0.75%
CCCC(=O)O.[Ni] | 8.1% | -4.05% | -6% | -39.9% | -20.2% | -2.7%
O=C(O)c1ccc(Cl)c(Cl)c1.[Ni] | -19.1% | -16.4% | -4.35% | -11.9% | -23.4% | -19.7%
NC(=S)N=C(N)N | 11.8% | -3.55% | -6.25% | -10.4% | 8.4% | 9.85%
COCCCNP(=O)(OC(C)C)OC(C)C | 0.75% | 0.85% | 8.6% | 5.8% | 9.2% | 14.8%
CN1CCc2c([nH]c3ccccc23)C1 | 18.4% | -7.3% | 20.6% | 17.2% | 1.2% | -45.1%
CC(N)c1ccccc1 (stereo unspecified) | -5.95% and 39.2% | -6.55% and 3% | 11% and 28% | -23.1% and 17.1% | -10.3% and 38.8% | 2.8% and 37.6%
CO[As](OC)c1ccc(N=Nc2ccc(N(C)C)cc2)cc1 | 98.4% (active) | 99.2% (active) | 98.9% (active) | 98.6% (active) | 99% (active) | 99.2% (active)
CC12CCC3C(CCC4(C)CC(OC(=O)Cc5ccc(N(CCCl)CCCl)cc5)CCC34C)C1CCC2=O (stereo unspecified) | -10.4% | 2.85% | -2.3% | -1.4% | -4.8% | 3.65%
O=C1NC(=O)C(=O)C(=O)N1 | -16.2% | 8.15% | -1.75% | -32.2% | 1% | 0.5%
C[C@]12CC[C@H](O)C[C@H]1CC[C@@H]1[C@@H]2CC[C@]2(C)[C@@H](C3=CC(=O)OC3)CC[C@]12O | -3.9% | 12.4% | 5.55% | -56.4% | 15.3% | 8.4%

Compound | growth inhibition [1] | growth inhibition [2] | growth inhibition [3] | growth inhibition [4] | growth inhibition [5] | growth inhibition [6]
CCCCP(=O)(CCCC)CCCC.CCCCP(=O)(CCCC)CCCC.CCCCP(=O)(CCCC)CCCC.CCCCP(=O)(CCCC)CCCC.[Ce+3].[O-][Cl+3]([O-])([O-])O | 43.9% | 36.3% | 30.6% | 33.9% | 62.1% | 42.4%
COc1ccc(C(C)N)cc1 (stereo unspecified) | -47.4% | -5.3% | -10.4% | -11.2% | -4.3% | -2.9%
COc1cccc(C=O)c1OC | 15.8% and 43.1% | 2.2% and 24.1% | 4.2% and 20.9% | 27.1% and -7.95% | 3.5% and 12.7% | 47% and 37.1%
CN1C2CCC1CC(=O)C2 | -14.6% | -48.2% | -32.6% | -8.35% | -29.9% | -27.4%
Clc1ccc2c(c1)Cc1cc(N(CCBr)CCBr)ccc1-2 | 24.8% | 13.1% | 40% | 46.6% | 12.4% | 47.1%
CC(=O)CC(C)=O.CC(=O)CC(C)=O.CC(=O)CC(C)=O.[Cr] | 20.2% | -8.3% | 1.05% | -27.7% | 4.3% | 13.2%
CCC(C)C(CC)C(=O)NC(N)=O (stereo unspecified) | 4.4% | 4.55% | -11.4% | -1.35% | 8.5% | 0.95%
O=C1NC(=O)C(CCC(=O)c2ccc3ccccc3c2)C(=O)N1 | -29.1% | -22.8% | -57.6% | -10.8% | -34.8% | -25.8%
CCOS(=O)OCC | 19% | 0.35% | -26.1% | 17.9% | 17.6% | 9.2%
COc1ccc2c(c1O)CNCC2c1ccc(O)cc1O (stereo unspecified) | 0.6% | -12% | -7.25% | -11.9% | -24.8% | -2%
C[CH2][Sn]([CH2]C)([O]c1cccccc1=O)[O]c1cccccc1=O | 87.1% (active) | 18.8% | 94.2% (active) | -15.6% | 7.8% | 52.5%
COc1cc2ccnc(C3(OC(=O)c4ccccc4)CCN(CCc4ccccc4)CC3)c2cc1OC | -1.3% | -7.15% | -21.9% | -17.1% | 2.95% | -0.95%
C[CH2][Sn](=[O])[c]1ccccc1 | -21.9% | -17.6% | 3.3% | 10.3% | -0.9% | -23.4%
C=C1CCC2CC1C2(C)C (stereo unspecified) (tested in a mixture with another compound) | 7.95% | -14.2% | -5.7% | -2.7% | 5.85% | -23.9%
NC(=O)C1(Cl)CCCCC1 | -11.8% | -22.8% | -20.8% | -11.2% | -6.1% | -6.25%
Cc1cccc(N)c1 | 6.5% | -6.75% | 1.35% | 5.65% | 14.2% | 10.4%
CC1(C)N=C(N)N=C(N)N1c1ccc(Cl)c(CCCCc2ccc(S(=O)(=O)F)cc2)c1 | 99.8% (active) | 99.8% (active) | 99.2% (active) | 99.4% (active) | 99.6% (active) | 99.8% (active)
O=C(CP(=O)(O)O)NC(CC(=O)OCc1ccccc1)C(=O)OCc1ccccc1 (stereo unspecified) | 12.8% and 33% | 7.65% and -0.7% | 16.9% and 20.3% | 14.9% and 12.6% | 2.05% and 1.2% | -3.4% and 3.45%

Reference: PubChem BioAssay (NCI)
